Source: PubChem BioAssay
ATXN2 expr inh = reduces ATXN2 reporter expression in HEK-293 cells. HEK-293 ATXN2-luciferase reporter, luminescence, 24 h. Potency, µM (highest dose often 57 µM), without a hit: at the top dose activity change, negative = inhibition, most hits filed as inhibitors. 0.72% of 360,000 active. AID 1745845; also: potency is read from the fitted curve at half-maximal effect; % is scaled to controls: 0 for no effect and ±100 for the full control effect; nearly all actives have a fitted effect of over 55% in size
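ATXN2-luciferase reporter cells (luciferase flanked by upstream and downstream ATXN2 gene portions) were treated 24 h at 37 °C with compounds at up to 57 uM. SteadyGlo luminescence gave expression; GF-AFC fluorescence gave viability.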
D3 antag = antagonists of human D3 dopamine receptor. P35462. D3R cells, DiscoveRx beta-arrestin luminescence, antagonist mode; active compounds read low. max response, negative = inhibition, %. 2.5% of 360,000 active; in the data active = max response below about -50%; inconclusive = no clear call, values can overlap the other calls; also: % is scaled to controls: 0 for no effect and ±100 for the full control effect
Target sequence (P35462 whole entry, looked up): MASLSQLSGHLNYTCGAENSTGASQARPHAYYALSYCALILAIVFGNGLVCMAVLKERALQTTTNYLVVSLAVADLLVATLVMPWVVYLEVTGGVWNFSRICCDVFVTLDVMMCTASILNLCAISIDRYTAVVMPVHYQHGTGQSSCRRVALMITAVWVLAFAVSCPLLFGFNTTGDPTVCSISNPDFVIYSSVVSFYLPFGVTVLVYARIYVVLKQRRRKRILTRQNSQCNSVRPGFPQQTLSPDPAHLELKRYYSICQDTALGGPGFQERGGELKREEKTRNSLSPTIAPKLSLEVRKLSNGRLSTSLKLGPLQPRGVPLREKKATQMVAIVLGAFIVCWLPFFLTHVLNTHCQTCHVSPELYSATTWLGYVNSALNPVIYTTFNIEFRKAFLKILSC
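Cells plated overnight at 1500 cells/well, then exposed to library compounds with dopamine controls for 90 minutes at 37 degrees C. DiscoveRx reagent added for 30–60 minutes at room temperature; luminescence read, quantitative HTS format.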
IL-1B inflam inh = inflammasome signaling inhibition, IL-1 beta readout | THP-1 LPS/ATP IL-1B secretion, AlphaLISA, 16 h; active compounds read low | activity change, % at 57.5 µM | 4.7% of 360,000 active | AID 743279; in the data active = activity change below about -50%; inconclusive = mostly about -30% to -49%; also: % is scaled to controls: 0 for no effect and ±100 for the full control effect
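THP-1 cells pretreated 1 hr with compounds (up to 57.5 uM final), then stimulated with LPS (250 ng/mL final) plus ATP (1.25 mM final); secreted IL-1B measured by AlphaLISA after 16 hr, decreased signal indicating inhibition.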
Integrin act MD = activators of alpha7 integrin expression for muscular dystrophy. alpha7betagal myoblasts, beta-gal FDG fluorescence, 48 h. Potency, µM (titrated, usually from 38.3 µM), for inactives: at the highest dose activation, hits mostly activators. 0.064% of 350,000 active;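 also: potency is read from the fitted curve at half-maximal effect; 100% = response of the positive control SU9516; nearly all actives have a fitted effect of over 60% in size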
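Alpha7betagal+/- myoblasts (passage 13) were plated 16-24 hr, then exposed to compounds (1:260 dilution of DMSO stock) for 48 hours at 37C. After MPER lysis, β-galactosidase reporter activity was read as FDG fluorescence (ex 480/em 540) after 30 minutes.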
S2 tox = viability counter-screen for ATXN expression inhibitors | S2 cells (HEK-293 line with an ATXN2-luciferase reporter) viability, CellTiter-Fluor protease fluorescence, 24 h | Potency, µM (top dose mostly 56.7 µM), hits mostly cytotoxic | 0.49% of 400,000 active; also: potency is read from the fitted curve at half-maximal effect; nearly all actives have a fitted effect of over 40% in size
D3 ag = agonists of human D3 dopamine receptor | P35462 | D3R DiscoveRx beta-arrestin cells, luminescence, 90 min | max activation, % | 0.58% of 410,000 active | AID 652048; in the data active = max activation above about 30%; also: 0% is about no effect
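Agonist-mode cell screen: cells plated at 1500/well and incubated overnight at 37 °C, then exposed to library compounds for 90 min at 37 °C. Detection reagent was added for 30–60 min at room temperature, and luminescence was read.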
Numbers without * were called inactive; i = inactive; u = inconclusive; x = no result given; [ ] = remark or other dose. In the library only some 7% were active in any assay of this set; here they are far more common. Unless noted, calls follow the shape of the dose curve; as a rule, active = well fitted curve in the direction sought with a large enough effect; inconclusive = small, poorly fitted or top-dose-only effect, or another doubt; inactive = no such curve, though single readings can be large; an effect the other way counts as inactive or inconclusive.

SMILES	ATXN2 expr inh	D3 antag	IL-1B inflam inh	Integrin act MD	S2 tox	D3 ag
O=c1[nH]c2ccccc2n1C1CCCCC1	0%	2	12	12%	i	6
O=C(CCC(=O)Nc1ccccc1)N/N=C/C=C/c1ccccc1	20%	0	-28	-17%	i	3
C=CCn1c(=S)[nH]c2cc(C(=O)Nc3ccc(F)cc3)ccc2c1=O	-2%	2	-6	-53%	i	47*
CN(CCOC(=O)c1ccccc1)Cc1ccccc1	0%	u	-5	-4%	i	-8
Cc1nn(C)cc1/C=N/NC(=S)Nc1ccccc1	20%	-28	28	17%[7.66 µM]	i	-3
COc1ccccc1N1CCN(C(c2cc3ccc(C)cc3[nH]c2=O)c2nnnn2C2CCCC2)CC1 (stereo not drawn)	-7%	-70*	u	2%[7.66 µM]	i	-9
Cc1ccc(CN(Cc2ccco2)C(=O)COc2cccc(C)c2C)o1	x	x	x	x	x	1
O=C1NC[C@@H](CCCCN2C[C@H](Cc3ccccc3)N(CCC3CCCCC3)C(=O)C2=O)N(CCc2ccccc2)C1=O	-27%	0	-51*	x	u	-14
CC(=O)N1N=C(c2cccc([N+](=O)[O-])c2)OC1c1ccccc1Cl (stereo not drawn)	3%	-60*	9	-23%	i	-3
O=C(CCl)NN1C(=O)NC(c2ccccc2)(c2ccccc2)C1=O	u	9	-117*	-18%	x	3
O=C(NCCc1ccc(Cl)cc1)C1CCN(c2ncnc3c2nc2n3CCCCC2)CC1	x	x	x	x	x	-9
COCCCNc1nc(N)c([N+](=O)[O-])c(Nc2cc(OC)ccc2OC)n1	-11%	-22	x	3%	i	-8
CC(OC(=O)c1c2c(nc3ccccc13)/C(=C\c1ccc3c(c1)OCO3)CCC2)C(=O)Nc1ccc(S(N)(=O)=O)cc1 (stereo not drawn)	-28%	7	u	0%	i	-2
Cc1cc(Oc2nc3ccccn3c(=O)c2/C=C(\C#N)c2nc3ccccc3s2)ccc1Cl	10%	x	x	x	i	2
Cc1cccc(N2CC(C(=O)Nc3cccc(S(=O)(=O)N4CCCCC4)c3)CC2=O)c1C (stereo not drawn)	-11%	5	-51*	-36%	i	3
Cc1ccnc(NS(=O)(=O)c2cnc(Cl)c(Br)c2)c1	-1%	2	-92*	-19%	i	-3
CC(=O)Oc1ccc(N2C(=O)C3C4C=CC(CO)(O4)C3C2=O)cc1 (stereo not drawn)	1%	6	-4	-56%	u	8
CCC(=O)Nc1nc(C)c(-c2csc(Nc3ccccn3)n2)s1	2%[11.3 µM]	-1	-96*	0%	i	1
COc1ccc(-c2nnc(C3CCN(S(=O)(=O)c4ccc(C)c(C)c4)CC3)o2)cc1	-14%	x	x	x	i	-2
Cc1cc(C)nc(SCCn2c(N(C)Cc3ccccc3)nc3c2c(=O)n(C)c(=O)n3C)n1	5%	18	20	-6%	i	-4
CCOC(=O)c1cc2c(ccn2C)n1CC(=O)N1CCC(Cc2ccccc2)CC1	0%	-12	-74*	-47%	u	1
CCO[C@@H]1OC(C(=O)N2CCN(Cc3ccccc3)CC2)=C[C@H](c2csc3ccccc23)[C@H]1CCCO	u	-5	-54*	-28%	u	-16
COc1ccc(/C=C2\SC(=S)N(CCCC(=O)N3CCOCC3)C2=O)cc1	-15%	-14	-10	-41%	i	-4
CCCCn1c(NC(=O)C2CCCCC2)nc2ccccc21	-25%	20	9	-24%	i	5
O=C(CSc1nc2ccccc2[nH]1)c1c[nH]c2ccccc12	26%	-56*	32	40%	i	-11
SMILES	ATXN2 expr inh	D3 antag	IL-1B inflam inh	Integrin act MD	S2 tox	D3 ag
Cc1ccc2nc(SCC(=O)Nc3cccnc3Cl)[nH]c2c1	2%	-11	-8	u	u	-5
Cc1ccc(C(C)C)cc1OCC(=O)Nc1ccc(-n2cnnn2)cc1	-17%	10	-24	13%	i	1
O=C(N/N=C/c1ccccc1[N+](=O)[O-])c1ccc2nc[nH]c2c1	21%	6	-16	4%	i	7
COc1ccc2c(c1)-c1c(sn(-c3ccc(OC)c(OC)c3)c1=S)C(C)(C)N2	-21%	-59*	-2	-32%	i	-3
CCCCN(CCCC)CC(O)COc1ccccc1C(=O)Nc1ccccc1 (stereo not drawn)	-25%	9	-96*	-46%	i	-2
Cc1ccc(S(=O)(=O)N2CCOCC2)cc1NC(=O)c1cc(-c2ccccn2)nc2ccccc12	-8%	23	-51*	u	i	17
Cc1ccc(/C=C2\SC(N3CCCCC3)=NC2=O)cc1	22%	-4	-66*	9%	i	-9
Cc1cc(C)c2c3c(sc2n1)C(c1cccc(F)c1)C(C#N)=C(N)O3 (stereo not drawn)	-4%	u	-79*	-49%	i	-9
O=C(OCC(=O)N1CCN(C(=O)c2ccco2)CC1)c1ccccc1C(=O)c1ccccc1	4%	41	-1	3%	i	9
CSc1cccc(NC(=S)N2CCC(N(C)C(C)C)CC2)c1	-29%	9	-13	10%	i	-1
O=C(NCCNC(=O)c1ccccc1)c1ccccc1	-4%	-1	3	-20%	i	0
O=C1CC(c2cc(Br)ccc2F)c2cc3c(cc2N1)CCC3 (stereo not drawn)	u	-6	55	-35%	4.5µM*	7
Cc1cc(C)c2c(=O)n(CC(=O)Nc3ccc(Cl)cc3)sc2n1	-23%	u	-9	-56%	u	8
CN(C)c1ccc(N=Nc2nc3ccccc3n2C)cc1	x	-74*	0	-46%	x	-20
Cc1ccc(C)c(NC(=O)CN(C)C(=O)c2ccc(Cl)nc2)c1	8%	-15	39	10%	i	1
O=C1CC(SCc2nc3ccccc3[nH]2)C(=O)N1c1ccc(F)cc1 (stereo not drawn)	1%	-66*	17	-9%	i	-4
CN1CCC(=NNC(=O)C(=O)Nc2ccccc2)CC1	37%	7	-8	14%	i	-5
Cn1nnc(NC(=S)NC(=O)c2cc(Cl)ccc2Cl)n1	0%	-70*	-5	u	i	-21
COc1ccc2c(c1)O[C@H](c1ccc3c(c1)OCO3)[C@@H](OC(=O)N[C@H]1CCCc3ccccc31)C2=O	15%	1	16	-4%	i	54*
Cn1c(=O)c2c(c3ccccc31)OC(C)(C)CC2	-12%	-15	8	-31%	i	-13
Nc1nc(N2CCN(C(=O)c3ccco3)CC2)nc2ccccc12	33%	11	2	8%	i	-6
CC(=O)Nc1cc(-c2ccc(C(=O)NC3CC3)cc2)cn2c(-c3cccc(C(F)(F)F)c3)cnc12	u	20	-53*	x	u	12
